# tim10-1 inh: growth inhibitors of tim10-1 mutant yeast. S. cerevisiae tim10-1 ts strain growth, BacTiter-Glo, 24 h. inhibition, % at 20 µM. 2.2% of 330,000 active;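 active means inhibition of at least 40%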;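 further: mutant grown at 25 °C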
# tim23-1 inh: inhibits growth of tim23-1 mutant yeast. inhibition, % at 20 µM. S. cerevisiae tim23-1 growth, BacTiter-Glo luminescence, 24 h. 1.3% of 330,000 active;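 active means growth inhibition of the mutant yeast at or above 50%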;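 further: temperature-sensitive mutant grown at 25 °C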
# NALP1 yeast inh: NALP1 inhibition; inhibition, % at 10 µM; 0.61% of 280,000 active; S. cerevisiae NALP1/ASC/caspase-1 growth, X-gal OD620, 72 h; in the data active means inhibition mostly above about 24%, no sharp cut-off; inactive means mostly below about 32%
# TIM10 inh: inhibits growth of TIM10 yeast strain | S. cerevisiae TIM10 strain growth, BacTiter-Glo luminescence, 24 h | inhibition, % at 10 µM | 1.4% of 330,000 active;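 active means inhibition of 40% or more at the single tested concentration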;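 further: wild-type TIM10 isogenic control strain grown at permissive 25 °C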
# SKKanGAS inh: inhibitors of SKKanGAS S. pyogenes growth in kanamycin (SK-promoter or general growth effect); 1.3% of 300,000 active; inhibition, % at 7.5 µM; AID 1662; BacTiter-Glo, 6 h;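 active means mean replicate score, as percent of positive control median, at least 50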;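 further: strain carries kanamycin resistance gene driven by streptokinase promoter and grows in 40 µg/ml kanamycin; loss of luminescence reflects streptokinase promoter inhibition or plain growth inhibition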
# PfHsp90 yeast 2: growth inhibition of yeast expressing Plasmodium Hsp90; AID 504621; inhibition, % at 9.4 µM; 0.32% of 310,000 active; S. cerevisiae expressing PfHsp90, BacTiter-Glo ATP, 48 h; yeast lacking PDR1 and PDR3 efflux regulators;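 active means every replicate shows inhibition above about 80%, whatever the replicate mean, limit read from the data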
# tim23-1 conf: tim23-1 yeast growth inhibition, confirmed | shares compounds with tim23-1 inh | S. cerevisiae tim23-1 growth, BacTiter-Glo luminescence, 24 h | inhibition, % at 20 µM | 83% of 4,400 active | AID 463218;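 active means inhibition above about 39% in either of two replicate wells at 20 µM, limit read from the data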;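 further: temperature-sensitive tim23-1 mutant grown at 25 °C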
# Numbers stand for hits; n = inactive; x = not tested or not shown. Compounds with a hit are over-represented: about 4.8% of the library has one in this group of screens.
SMILES,tim10-1 inh,tim23-1 inh,NALP1 yeast inh,TIM10 inh,SKKanGAS inh,PfHsp90 yeast 2,tim23-1 conf
CCCCc1c(C)nc2ccc(C)cc2c1SCCC(=O)O,n,55,n,n,n,n,n
Cc1ccc2nc(N3C(=O)CNC3=S)sc2c1,n,64,n,n,89,n,66
CCO[C@@H]1OC(C(=O)N2CCN(Cc3ccccc3)CC2)=C[C@H](C)[C@H]1CCCO,n,n,n,n,n,n,x
COc1cc(/C=C/C(=O)OCC(=O)c2ccc(OC(F)F)cc2)ccc1O,n,64.7,x,n,x,n,54.4
C=CCc1cccc(/C=N/NC(=O)CNc2cccc3ccccc23)c1O,n,57,n,n,n,n,73
COc1cccc(CNn2c(-c3cccc(C)c3)nc3ccccc3c2=O)c1O,n,56.9,n,n,n,x,44.5
COc1cccc(NC(=O)CN2CCN(c3ccccc3F)CC2)c1,n,n,n,n,n,n,x
CC1=CC2=NC(=O)CC(C)(C(=O)N(CC(=O)NC3CCCC3)c3cc(C)cc(C)c3)N2C=C1 (stereo unspecified),n,n,n,n,n,n,x
O=C(CCCCC(=O)NN=Cc1ccccc1O)NN=Cc1ccccc1O,x,x,x,x,x,n,x
Cc1noc(C)c1C(=O)Nc1nnc(-c2ccccc2)s1,n,n,n,n,n,n,x
O=C(COC(=O)C12CC3CC(CC(Cl)(C3)C1)C2)Nc1ccccc1,n,54,x,n,x,n,46
c1ccc(-c2nc(-n3ccnc3)nc(-n3ccnc3)n2)cc1,n,n,n,n,n,x,x
CCCCNc1c(-c2ccc(OC)c(SC(C)CC)c2)nc2ccc(C)cn12 (stereo unspecified),n,54,x,n,x,n,41
COc1ccccc1/C=C(/NC(=O)c1ccccc1)C(=O)NCCCn1ccnc1,n,n,n,n,n,n,x
Cc1ccc(NS(=O)(=O)c2cc(Br)cnc2N)c(Cl)c1,n,n,n,n,n,n,x
CC(C)CCn1nnnc1C(c1ccccc1F)N1CCC(C(N)=O)CC1 (stereo unspecified),n,n,n,n,n,n,x
CC1=C(C(=O)OCc2ccccc2)C(c2ccccc2Cl)NC(=O)N1CCCCCC(=O)O (stereo unspecified),n,n,n,n,n,n,x
CCN1C(=O)CC(Sc2ccccc2C(=O)O)C1=O (stereo unspecified),n,n,n,n,n,n,x
N#Cc1ccc(C(=O)NC(=S)NC2CCCCC2)cc1,n,65,x,n,x,n,41
Cc1cnc(NC(=O)c2sc(Nc3ccccc3)nc2N)o1,n,53,x,n,n,n,55
O=C(CCCC(=O)N1CCCc2ccccc21)N1CCCc2ccccc21,n,n,n,n,n,x,x
CCC(C)Sc1cc(-c2nc3cc(C)ccn3c2NC2CCCCC2)ccc1OC (stereo unspecified),n,60,x,n,x,n,49
CCOC(=O)c1sc(NC(=O)c2cccc(S(=O)(=O)N3CCN(C)CC3)c2)cc1C,n,n,n,n,n,n,x
CCC(C)(C)NC(=O)C(c1ccc(OC)cc1)N(Cc1cccs1)C(=O)CCC(=O)Nc1cc(C)on1 (stereo unspecified),n,n,n,n,x,n,x
Fc1ccc(C2=Nn3c(nnc3-c3n[nH]c4c3CCC4)SC2)cc1,n,n,n,n,n,n,x
SMILES,tim10-1 inh,tim23-1 inh,NALP1 yeast inh,TIM10 inh,SKKanGAS inh,PfHsp90 yeast 2,tim23-1 conf
CCCCOCCCNC(=O)Cc1cccs1,n,n,n,n,n,n,x
COc1cc(CN2CCN(c3cccc(C)c3C)CC2)cc(Br)c1O,n,55,n,n,n,x,45
Cc1cccc(CS(=O)(=O)Cc2ccc(C(=O)NCCCN3CCCC3)o2)c1,n,n,n,n,n,n,x
NC(=O)CC(NC(=O)c1ccc(Br)cc1)c1ccc(N2CCCCCC2)c([N+](=O)[O-])c1 (stereo unspecified),n,n,n,n,n,n,x
COc1cc(NC(=O)c2ccccc2Cl)ccc1NC(=O)c1ccco1,n,n,n,n,n,n,x
CCOc1ccc2nc(SC3CC(=O)N(c4ccccc4)C3=O)sc2c1 (stereo unspecified),n,n,n,n,n,n,x
COC(=O)[C@H](CC(C)C)N1Cc2cc(OC)cc(OC)c2-c2ccccc2S1(=O)=O,n,50,x,n,x,n,n
COC(=O)Nc1nc(-c2cc(Cl)ccc2Cl)cs1,n,n,n,n,n,n,x
CN(C(=O)COC(=O)c1cc2ccccc2cc1O)C1CCCCC1,n,55,x,n,x,n,49
COc1ccc(OC)c(CNn2c(-c3ccccc3F)nc3ccccc3c2=O)c1,n,n,n,n,n,n,x
COC(=O)c1ccc(/C=C2\N=C(SC)SC2=O)cc1,n,n,n,n,n,n,x
Cc1cc(/C=N/NC(N)=O)c(C)c(CO)c1,n,n,n,n,n,n,x
O=C(NC(=S)NC1CCCC1)c1ccccc1,n,58,n,n,n,n,46
CC(C)Sc1nc2c([nH]c3ccccc32)c(=O)n1C,n,n,n,n,n,n,x
COC(=O)c1ccccc1NC(=O)CSc1nnc(-c2cccnc2)n1N,n,n,n,n,n,n,x
c1ccc(-c2nc3ccccc3[nH]2)cc1,n,50,n,n,n,n,46
CC(=O)Oc1cccc(N2C(=O)c3cccc4c([N+](=O)[O-])ccc(c34)C2=O)c1,n,51,n,n,n,n,51
O=S(=O)(N/N=C\C=C\c1ccccc1)c1ccc(Br)cc1,n,56,n,n,n,n,42
CCCCNc1c(-c2ccc(OC)c(SC(C)CC)c2)nc2ccc(Cl)cn12 (stereo unspecified),n,n,x,n,x,n,x
Cc1ccc(O)c(N=Nc2ccccc2)n1,n,54,x,n,n,n,54
CSc1nnc(C(C)(C)C)c(=O)n1/N=C/c1ccccc1,n,53,n,n,n,n,51
CC(C)c1ccc(S(=O)(=O)N2CCC(C(=O)N3CCC3)CC2)cc1,n,n,x,n,n,n,x
CCOc1ccc(C(Nc2cccnc2)c2cc(Cl)c3cccnc3c2O)cc1 (stereo unspecified),n,56,44,n,x,106,69
Oc1ccc(C=Nc2cccc3ccccc23)c(O)c1,n,n,n,n,n,n,x
O=C(CSc1nnnn1Cc1ccccc1)c1ccc(F)cc1,n,53.7,x,n,n,n,52.4
SMILES,tim10-1 inh,tim23-1 inh,NALP1 yeast inh,TIM10 inh,SKKanGAS inh,PfHsp90 yeast 2,tim23-1 conf
CC1c2[nH]c3ccccc3c2CCN1C(=O)Nc1ccccc1 (stereo unspecified),n,64,n,n,n,n,50
CC(=O)NNC(=O)c1[nH]c2ccc(Br)cc2c1-c1ccccc1,n,n,n,n,n,n,x
O=c1c2cc(NC(=S)N3CCC(N4CCCCC4)CC3)ccc2nc2n1CCCCC2,n,n,n,n,n,n,x
C=CCn1c(-c2cc(-c3ccc(C)cc3)nc3ccccc23)n[nH]c1=S,n,60,n,n,n,n,53
COc1ccc(/C=N/n2c(SC)nnc(C(C)(C)C)c2=O)cc1,n,n,n,n,n,n,x
CC1=NOC(=O)/C1=C\c1ccc(-c2cccc(Cl)c2)o1,n,57,n,n,n,n,69
